Assay outcomes as filed in PubChem.
HT1080 IDH1KD tx: HT-1080 IDH1 knockdown cell toxicity (counter line) | HT-1080 IDH1 knockdown viability, ATP luminescence, 48 h | Potency, µM (doses to about 46.1 µM), hits mostly cytotoxic | 360,000 tested, 2% active
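Cytotoxicity counter-line: IDH1KD HT-1080, 48 h, CellTiter-Glo. Curves classed by r2, magnitude and activity.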
HT1080NT lethal: kills 2HG-producing HT-1080-NT fibrosarcoma cells | HT-1080-NT fibrosarcoma viability, CellTiter-Glo ATP luminescence, 48 h | Potency, µM (top dose mostly 46.1 µM), hits mostly cytotoxic | 360,000 tested, 1.6% active | AID 686970;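 note: NT is the 2HG producing partner of a matched IDH1 knockdown line; nearly all actives have a fitted effect of over 55% in size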
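Viability by CellTiter-Glo luminescence after 48 h compound exposure at 37C of HT-1080-NT cells (750/well, RPMI, 5% FBS). % activity scaled between DMSO wells and medium-only wells, then curve-fitted and categorized by curve class.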
KB-3-1 cytotox: kills parental KB-3-1 adenocarcinoma cells; 400,000 tested, 1.4% active; KB-3-1 viability, CellTiter-Glo ATP luminescence, 72 h; Potency, µM (doses to about 46.1 µM), most hits filed as cytotoxic; AID 1347075; note: nearly all actives have a fitted effect of over 60% in size
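Luminescent ATP read-out (CellTiter-Glo) measures survival of drug-naive KB-3-1 cells after 72 h compound exposure at 37 °C. Titration series was screened from lowest to highest concentration, with DMSO vehicle plates as background controls.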
KB-V1 cytotox: KB-V1 MDR subline cytotoxicity; KB-V1 MDR cells viability, CellTiter-Glo, 72 h; Potency, µM (titrated, usually from 46.1 µM), actives largely listed as cytotoxic; 400,000 tested, 3.4% active; AID 1347076; note: nearly all actives have a fitted effect of over 60% in size
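Compound-treated KB-V1 multidrug-resistant cells, 72 h, 37 degrees C; viability by CellTiter-Glo. Fitted qHTS curves give the values.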
MCF10A rerep: induces DNA re-replication in MCF 10a normal breast cells | MCF 10A DNA re-replication, Hoechst nuclear intensity, 48 h | Potency, µM (titrated, usually from 46.1 µM), hits mostly activators | 350,000 tested, 2.9% active; note: nearly all actives have a fitted effect of over 50% in size
SW480 rerep: inducers of DNA re-replication in SW480 colon cancer cells. 340,000 tested, 1.8% active. SW480 DNA re-replication, Hoechst DNA content imaging, 48 h. AID 624297. Potency, µM (highest dose often 46.1 µM), hits mostly activators; note: nearly all actives have a fitted effect of over 55% in size
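Compounds, transferred as 23 nL by pin tool, were incubated with cells for 48 hr; DNA content per nucleus was then quantified by Hoechst staining and fluorescence plate imaging.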
Numbers stand for hits; – = inactive; ? = inconclusive; · = no result given; [ ] = dose if it differs, or a comment. Only some compounds are listed: those with a hit (about 7.9% of all), similar ones and a draw of the others. Calls come from the whole dose curve; as a rule, active = well fitted curve in the direction sought with a large enough effect; inconclusive = small, poorly fitted or top-dose-only effect, or another doubt; inactive = no such curve, though single readings can be large; an effect the other way counts as inactive or inconclusive.

SMILES	HT1080 IDH1KD tx	HT1080NT lethal	KB-3-1 cytotox	KB-V1 cytotox	MCF10A rerep	SW480 rerep
c1ccc(-c2cc3c(N4CCN(c5ccccc5)CC4)ncnc3s2)cc1	–	–	–	?	12µM	–
O=C(c1ccc(Cl)cc1)N1CCN(c2ccc([N+](=O)[O-])c(NCc3cccnc3)c2)CC1	–	–	–	20.6µM	–	–
CC(=O)c1ccc(OCC(O)CN2CCN(Cc3ccccc3)CC2)cc1 (stereo not given)	–	–	–	–	–	–
CC1=NOC(=O)/C1=C\c1ccc(-c2ccc(Br)cc2C(=O)O)o1	–	–	–	?	–	–
CCOC(=O)[C@]12CCC=C1N(Cc1ccc3c(c1)OCO3)C(=O)[C@H](CC(=O)NCC13CC4CC(CC(C4)C1)C3)C2	?	?	?	23µM	·	·
O=C(Nc1ccc(CN2CCOCC2)cc1)c1ccc(Br)cc1	–	–	–	–	?	–
CCNC(=S)NNC(=O)c1cc(-c2cccc(OCC)c2)nc2ccccc12	–	?	–	–	–	–
CC(C)N(C)c1ncnc2c1ncn2[C@H]1CN(Cc2ccc(Cl)cc2)C[C@@H](CO)O1	–	–	–	–	·	·
C(=C\c1nc(N2CCCC2)c2ccccc2n1)/c1ccccc1	?	25.9µM	23.1µM	?	?	?
Cc1cccc(C)c1NC(=O)CCCSc1nnc(-c2ccc(F)cc2)n1-c1ccccc1	–	–	16µM	2.3µM	?	–
COc1ccc(C2c3c(ncn(CCCN4CCOCC4)c3=N)Oc3ccc4ccccc4c32)cc1OC (stereo not given)	–	–	–	–	–	18µM
Cc1cccc(C)c1NC(=O)CN1C(=O)c2cccc3cccc1c23	·	·	–	–	·	·
CC(C)(C)n1nnnc1C(c1cccnc1)N(Cc1ccccc1)Cc1cccs1 (stereo not given)	?	?	?	20.6µM	?	–
Cc1c2c(cc3c1[nH]c1ccccc13)C=NCC2	?	–	?	?	21µM	?
O=c1c2nncn2c2cccnc2n1CCNc1ncc(C(F)(F)F)cc1Cl	–	–	?	–	–	?
CCOC(=O)c1ccc(NC(=O)N2CC3CCCN3c3ccccc32)cc1 (stereo not given)	·	·	–	–	·	·
COc1ccc(S(=O)(=O)N(C)CC(=O)Nc2ccccc2C(F)(F)F)cc1Cl	–	–	–	14.6µM	–	–
O=C(c1ccc(-n2c(SCc3cccc(F)c3)nc3ccccc3c2=O)cc1)N1CCOCC1	–	–	?	?	–	–
CCOC(=O)c1sc2nc3c(cc2c1N)COC(C)(CC)C3 (stereo not given)	–	–	–	–	18µM	?
Cc1cc(C)c(NC(=O)CN(CC(=O)O)CC(=O)O)c(C)c1Br	·	·	·	·	–	–
CCn1cc(C(=O)OCC(=O)Nc2cccc(S(=O)(=O)N3CCOCC3)c2)c(=O)c2ccc(C)nc21	–	–	–	8.2µM	–	–
CC1(C(=O)NS(=O)(=O)c2ccc(Br)cc2)CCN1C(=O)Cc1cccs1 (stereo not given)	–	–	–	–	·	·
CCN1CCN(C(=S)Nc2cc(C(=O)OC)ccc2C(=O)OC)CC1	–	–	–	–	–	–
Cc1ccc(NNC(=O)c2snnc2C)cc1Cl	–	–	–	–	–	2.31µM
CCNC(=S)NNC(=O)c1cc(-c2ccc(OC)cc2)nc2ccccc12	18µM	10µM	?	9.2µM	–	·
SMILES	HT1080 IDH1KD tx	HT1080NT lethal	KB-3-1 cytotox	KB-V1 cytotox	MCF10A rerep	SW480 rerep
O=C(Nc1ccc(Cl)c(-c2nc3cc(Cl)ccc3o2)c1)c1cc([N+](=O)[O-])ccc1N1CCOCC1	·	·	–	–	·	·
CCCC(=O)N1CCCC(c2cc(C(=O)NCc3cccnc3)no2)C1 (stereo not given)	–	–	–	–	·	·
Cc1c(Cc2ccccc2)c(=O)oc2c(CN(C)C)c(O)c(Cl)cc12	–	–	?	9.2µM	18µM	–
Cn1c(SC2=CS(=O)(=O)c3ccccc32)nc2ccccc21	?	18µM	–	–	?	?
Cc1cc2nc(-c3ccc(SCc4ccccn4)nc3)[nH]c2cc1C	?	?	–	16µM	?	?
CCOc1ccc(CNS(=O)(=O)c2ccc(-c3coc(C)n3)cc2)cc1OC	·	·	?	23µM	·	·
CCOc1ccc(S(=O)(=O)N2CCCC(C(=O)Nc3ccccc3)C2)cc1 (stereo not given)	–	–	–	10µM	–	–
O=C(c1cc(-c2ccccc2)nc2ccccc12)N1CCc2ccccc2C1	–	–	?	18µM	–	–
Cc1ccc(S(=O)(=O)N2C[C@H]3[C@H]4C(=O)N(C)C(=O)[C@H]4CC(=O)[C@H]3[C@@H]2c2ccccc2Cl)cc1	–	–	–	–	·	·
Cc1ccc(CS(=O)(=O)c2ncc(Cl)c(C(=O)Nc3ccc(OC(F)F)cc3)n2)cc1	?	16µM	23µM	18µM	7.3µM	?
CCOC(=O)c1[nH]c(C)c(C(=O)N2CCc3ccccc32)c1C	1µM	?	0.33µM	0.33µM	0.41µM	0.52µM
c1cncc(CNc2ncnc3ccc(-c4ccoc4)cc23)c1	·	·	–	–	–	–
O=C(Nc1cccc(F)c1)c1oc2ccccc2c1NC(=O)C12CC3CC(CC(C3)C1)C2	·	·	–	–	·	·
CCOC(=O)[C@@H](CCc1ccccc1)N[C@H](C)C(=O)N1[C@H](C(=O)O)C[C@@H]2CCC[C@@H]21	–	–	–	?	–	–
COc1ccc(NC(=O)Cn2c(=O)n(Cc3ccccc3)c(=O)c3sc4ccccc4c32)cc1	·	·	–	–	·	·
Cc1nn(Cc2ccc(C(=O)Nc3ccc(C(=O)OC(C)C)cc3)o2)c(C)c1Cl	?	?	–	23µM	?	–
Nc1ncnc2c1ncn2[C@@H]1O[C@H](C(=O)N[C@H]2c3ccccc3C[C@H]2OC=O)[C@@H](O)[C@H]1O	–	–	–	–	·	·
O=C1CC(c2ccccc2)=NN1c1nc(-c2ccccc2)cs1	–	–	–	–	16.4µM	–
O=C(OCc1cccc(C(F)(F)F)c1)c1cc([N+](=O)[O-])ccc1N1CCOCC1	–	–	–	?	–	–
CCCCOc1cccc(-c2cc(C(=O)NNC(=S)NCC)c3ccccc3n2)c1	?	?	–	21µM	–	–
Cc1ccc(NC(=O)Cn2cc(S(=O)(=O)N3CCCC3)c(S(=O)(=O)N3CCCC3)c2)c(C)c1	·	·	?	–	·	·
CCCCn1c(=O)c2c(O)cc(=O)oc2c2ccccc21	–	–	–	4.6µM	–	–
CSS(=O)(=O)c1cccc2cccnc12	–	–	–	–	18.4µM	?
CN(C)S(=O)(=O)c1ccc(C(=O)Nc2nnc(Cc3ccccc3)s2)cc1	23.1µM	?	–	?	?	?
CCc1c(N)nc(N)nc1Nc1ccccc1Cl	–	?	–	?	–	–
